The supplement of paper PMC10849652
Of roughly 7,900 targets only a part is listed; those with a hit were picked by preference. About 0.6% of all pairs of compound and target were hits.

Key:
Assay in all cases: log2 fold change, soluble protein after heating vs DMSO (PISA); higher = thermal stabilisation; K562 cells, 10 uM, 30 min; active = over 0.2 and 3.5 SD of the protein, either way, in both replicates (recomputed)
[1] = compound: CC[C@@H]1C(=O)N(C)c2cnc(Nc3ccc(C(=O)NC4CCN(C)CC4)cc3OC)nc2N1C1CCCC1
Outline: (§1)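 K562 cells at 2×10^6 cells/mL were treated with 10 μM compound for 30 min. Aliquots were heated for 3 min across 48°C-58°C, pooled, and extracted in PBS with 0.5% NP-40 at 4°C; soluble protein was the supernatant after 21,000xg for 90 min. Soluble protein was quantified by TMTpro 16plex LC-MS/MS with channel sums equalised, and reported as log2 fold change in thermal stability against DMSO controls, with values from duplicates.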

volasertib = compound: CC[C@@H]1C(=O)N(C)c2cnc(Nc3ccc(C(=O)N[C@H]4CC[C@H](N5CCN(CC6CC6)CC5)CC4)cc3OC)nc2N1C(C)C [volasertib]
Outline: as §1

[2] = compound: CC[C@H](C)N1C=C(C2=C(C=C(C=C21)C3=CN=C(C=C3)N4CCNCC4)C(=O)NCC5=C(C=C(NC5=O)C)C)C
Outline: as §1

epoxomicin = compound: CC[C@H](C)[C@@H](C(=O)N[C@@H]([C@@H](C)O)C(=O)N[C@@H](CC(C)C)C(=O)[C@]1(CO1)C)NC(=O)[C@H]([C@@H](C)CC)N(C)C(=O)C [epoxomicin]
Outline: as §1

[3] = compound: CCn1c(C(=O)N(C2CC2)C2CC2)cc2c3c(ncn3C)c(Nc3cc(C)n(C)n3)nc21
Outline: as §1

[4] = compound: CCn1cc(-c2ccnc3[nH]c(-c4cccc(CN(C)C)c4)cc23)c(-c2ccc(NC(=O)N(C)C)cc2)n1
Outline: as §1

[5] = compound: CN(C)CC(=O)Nc1ccc2[nH]c(=O)c3ccccc3c2c1
Outline: as §1

rosiglitazone = compound: CN(CCOC1=CC=C(C=C1)C[C@H]2C(=O)NC(=O)S2)C3=CC=CC=N3 (racemic) [rosiglitazone]
Outline: as §1

[6] = compound: CN1C2=C(C3=C1C(=O)N(N=C3)CC4=CC(=CC=C4)N)SC(=C2)S(=O)C
Outline: as §1

[7] = compound: CN1CCC(CNc2ccc3ncc(-c4cccc(OC(F)(F)F)c4)n3n2)CC1
Outline: as §1

Measured: log2 fold change

RARS (UniProt P54136)
inactive: [1] 0.059 | volasertib -0.172 | [2] 0.072 | epoxomicin -0.085 | [3] -0.099 | [4] 0.107 | [5] 0.013 | rosiglitazone 0.034 | [6] 0.26 | [7] -0.111

RPS27A (UniProt P62979)
inactive: [1] -0.061 | volasertib 0.36 | [2] 0.05 | epoxomicin -0.078 | [3] 0.021 | [4] 0.033 | [5] -0.153 | rosiglitazone -0.145 | [6] 0.155 | [7] 0.194

RSL1D1 (UniProt O76021)
inactive: [1] 0.301 | volasertib 0.399 | [2] 0.012 | epoxomicin -0.517 | [3] -0.065 | [4] 0.155 | [5] -0.214 | rosiglitazone -0.299 | [6] 0.374 | [7] 0.591

RPS2 (UniProt P15880)
inactive: [1] 0.168 | volasertib 0.348 | [2] 0.021 | epoxomicin -0.191 | [3] 0.045 | [4] 0.119 | [5] -0.108 | rosiglitazone -0.092 | [6] 0.195 | [7] 0.086

RRP9 (UniProt O43818)
UniProt O43818, sequence (O43818 whole entry, looked up): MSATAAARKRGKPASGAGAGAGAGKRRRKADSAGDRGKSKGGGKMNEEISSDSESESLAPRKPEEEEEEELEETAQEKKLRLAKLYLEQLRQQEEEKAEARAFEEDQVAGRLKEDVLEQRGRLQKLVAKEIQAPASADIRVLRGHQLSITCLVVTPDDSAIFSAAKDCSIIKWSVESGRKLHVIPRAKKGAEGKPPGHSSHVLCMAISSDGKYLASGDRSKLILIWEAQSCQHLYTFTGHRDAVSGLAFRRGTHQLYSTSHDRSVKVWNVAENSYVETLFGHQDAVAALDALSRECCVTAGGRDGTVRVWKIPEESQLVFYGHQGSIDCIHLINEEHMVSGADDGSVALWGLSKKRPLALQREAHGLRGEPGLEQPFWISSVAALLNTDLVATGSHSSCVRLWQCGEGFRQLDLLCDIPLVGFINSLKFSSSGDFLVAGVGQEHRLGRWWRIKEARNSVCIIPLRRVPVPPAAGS
inactive: [1] 0.09 | volasertib 0.148 | [2] -0.049 | epoxomicin -0.107 | [3] -0.017 | [4] 0.136 | [5] -0.113 | rosiglitazone -0.129 | [6] 0.039 | [7] 0.236

ROCK1 (UniProt Q13464)
inactive: [1] -0.005 | volasertib -0.083 | [2] 0.005 | epoxomicin -0.011 | [3] 0.002 | [4] -0.05 | [5] -0.011 | rosiglitazone 0.042 | [6] 0.031 | [7] 0.096

RPS15 (UniProt P62841)
inactive: [1] 0.2 | volasertib 0.294 | [2] -0.017 | epoxomicin -0.056 | [3] 0 | [4] 0.061 | [5] -0.099 | rosiglitazone -0.113 | [6] 0.164 | [7] 0.02

RNASEH2A (UniProt O75792)
active: [7] -0.394
inactive: [1] -0.062 | volasertib -0.075 | [2] 0.068 | epoxomicin 0.061 | [3] -0.002 | [4] -0.061 | [5] -0.118 | rosiglitazone 0.013 | [6] -0.019

SLC1A3 (UniProt P43003)
inactive: [1] -0.065 | volasertib 0.003 | [2] 0.018 | epoxomicin 0.087 | [3] 0.037 | [4] -0.101 | [5] -0.048 | rosiglitazone -0.021 | [6] -0.286 | [7] 0.254

RPS3 (UniProt P23396)
inactive: [1] 0.147 | volasertib 0.34 | [2] 0.011 | epoxomicin -0.125 | [3] 0.033 | [4] 0.125 | [5] -0.071 | rosiglitazone -0.064 | [6] 0.085 | [7] 0.045

SEC16A isoform 5 (UniProt O15027)
UniProt O15027, sequence (O15027 whole entry, looked up): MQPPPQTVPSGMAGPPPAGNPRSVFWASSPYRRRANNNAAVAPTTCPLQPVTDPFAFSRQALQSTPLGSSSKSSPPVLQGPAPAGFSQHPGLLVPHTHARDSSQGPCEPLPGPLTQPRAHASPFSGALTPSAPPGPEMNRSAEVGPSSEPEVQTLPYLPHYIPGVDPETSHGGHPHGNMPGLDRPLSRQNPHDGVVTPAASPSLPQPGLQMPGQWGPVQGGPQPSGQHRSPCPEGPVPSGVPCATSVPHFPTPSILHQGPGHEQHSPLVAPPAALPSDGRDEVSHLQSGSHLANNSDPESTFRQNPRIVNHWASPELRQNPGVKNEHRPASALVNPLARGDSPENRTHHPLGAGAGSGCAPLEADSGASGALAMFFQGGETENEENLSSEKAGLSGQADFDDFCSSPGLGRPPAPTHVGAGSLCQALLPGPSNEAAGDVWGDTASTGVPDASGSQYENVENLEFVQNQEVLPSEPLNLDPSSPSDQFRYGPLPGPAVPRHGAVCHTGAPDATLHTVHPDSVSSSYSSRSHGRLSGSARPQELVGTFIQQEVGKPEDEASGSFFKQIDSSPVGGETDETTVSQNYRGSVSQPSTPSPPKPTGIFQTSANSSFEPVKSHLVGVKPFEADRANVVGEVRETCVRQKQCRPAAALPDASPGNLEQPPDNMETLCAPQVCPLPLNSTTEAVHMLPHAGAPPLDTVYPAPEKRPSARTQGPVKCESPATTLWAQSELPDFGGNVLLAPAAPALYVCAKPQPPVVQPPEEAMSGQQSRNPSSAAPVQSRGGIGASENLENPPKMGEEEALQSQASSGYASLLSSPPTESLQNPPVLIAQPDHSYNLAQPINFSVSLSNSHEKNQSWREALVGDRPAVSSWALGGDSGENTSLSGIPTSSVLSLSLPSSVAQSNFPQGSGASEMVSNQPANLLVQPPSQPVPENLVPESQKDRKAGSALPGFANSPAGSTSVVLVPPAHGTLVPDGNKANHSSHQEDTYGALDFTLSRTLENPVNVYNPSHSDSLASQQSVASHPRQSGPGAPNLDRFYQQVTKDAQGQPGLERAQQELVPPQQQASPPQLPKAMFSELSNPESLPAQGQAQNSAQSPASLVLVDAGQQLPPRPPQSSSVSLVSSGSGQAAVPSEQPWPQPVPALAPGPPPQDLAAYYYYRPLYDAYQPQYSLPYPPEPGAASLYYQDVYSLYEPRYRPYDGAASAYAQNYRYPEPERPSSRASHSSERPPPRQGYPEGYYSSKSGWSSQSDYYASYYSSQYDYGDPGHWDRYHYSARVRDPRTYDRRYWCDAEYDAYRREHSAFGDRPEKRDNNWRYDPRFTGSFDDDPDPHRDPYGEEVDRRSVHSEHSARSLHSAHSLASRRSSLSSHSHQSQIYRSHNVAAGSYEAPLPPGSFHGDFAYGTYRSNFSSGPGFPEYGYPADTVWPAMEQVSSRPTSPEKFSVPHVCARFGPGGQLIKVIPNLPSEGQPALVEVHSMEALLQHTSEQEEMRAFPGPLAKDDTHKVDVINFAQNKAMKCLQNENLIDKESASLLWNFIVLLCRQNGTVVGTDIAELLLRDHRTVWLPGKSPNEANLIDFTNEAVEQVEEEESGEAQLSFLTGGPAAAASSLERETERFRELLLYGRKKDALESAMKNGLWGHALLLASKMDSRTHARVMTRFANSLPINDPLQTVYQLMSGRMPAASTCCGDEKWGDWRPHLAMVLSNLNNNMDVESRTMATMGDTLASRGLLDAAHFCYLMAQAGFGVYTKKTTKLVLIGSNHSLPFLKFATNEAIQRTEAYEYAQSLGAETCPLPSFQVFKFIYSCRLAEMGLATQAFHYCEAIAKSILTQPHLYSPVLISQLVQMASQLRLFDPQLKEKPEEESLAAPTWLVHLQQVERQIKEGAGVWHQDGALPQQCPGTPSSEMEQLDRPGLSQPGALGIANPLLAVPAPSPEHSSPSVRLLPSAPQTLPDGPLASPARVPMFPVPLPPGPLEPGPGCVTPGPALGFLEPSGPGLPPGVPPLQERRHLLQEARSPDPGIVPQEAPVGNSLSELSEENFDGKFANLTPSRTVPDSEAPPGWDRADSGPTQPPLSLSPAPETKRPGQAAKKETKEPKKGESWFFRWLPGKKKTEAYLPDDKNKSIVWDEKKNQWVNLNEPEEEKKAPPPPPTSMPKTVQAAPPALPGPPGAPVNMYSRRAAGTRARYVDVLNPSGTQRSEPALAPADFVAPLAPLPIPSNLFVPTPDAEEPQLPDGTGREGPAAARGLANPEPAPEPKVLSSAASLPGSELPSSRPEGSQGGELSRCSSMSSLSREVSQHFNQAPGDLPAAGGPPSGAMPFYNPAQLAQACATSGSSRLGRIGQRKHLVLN
inactive: [1] -0.058 | volasertib -0.271 | [2] 0.051 | epoxomicin -0.04 | [3] -0.146 | [4] -0.048 | [5] 0.1 | rosiglitazone 0.06 | [6] 0.078 | [7] -0.047

RB1 (UniProt P06400)
active: [7] -0.265
inactive: [1] 0.018 | volasertib 0.034 | [2] 0.016 | epoxomicin 0.041 | [3] -0.016 | [4] -0.05 | [5] 0.008 | rosiglitazone 0.009 | [6] -0.064

RRS1 (UniProt Q15050)
inactive: [1] 0.291 | volasertib 0.286 | [2] 0.023 | epoxomicin -0.381 | [3] 0.051 | [4] 0.143 | [5] -0.029 | rosiglitazone -0.147 | [6] 0.28 | [7] 0.268

SAAL1 (UniProt Q96ER3)
UniProt Q96ER3, sequence (Q96ER3 whole entry, looked up): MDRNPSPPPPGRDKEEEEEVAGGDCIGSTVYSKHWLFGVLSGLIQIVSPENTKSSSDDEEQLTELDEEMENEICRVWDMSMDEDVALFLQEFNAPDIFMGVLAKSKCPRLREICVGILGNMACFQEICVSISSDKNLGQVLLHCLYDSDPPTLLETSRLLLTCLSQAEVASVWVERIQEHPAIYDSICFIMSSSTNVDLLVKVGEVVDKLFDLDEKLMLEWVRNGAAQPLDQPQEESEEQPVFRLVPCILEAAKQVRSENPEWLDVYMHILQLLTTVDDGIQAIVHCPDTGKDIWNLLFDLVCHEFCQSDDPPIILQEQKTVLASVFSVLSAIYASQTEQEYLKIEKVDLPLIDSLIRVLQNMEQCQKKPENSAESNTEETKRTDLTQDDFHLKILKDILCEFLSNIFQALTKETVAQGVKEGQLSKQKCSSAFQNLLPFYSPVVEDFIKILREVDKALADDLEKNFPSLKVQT
inactive: [1] -0.167 | [2] 0.001 | epoxomicin 0.025 | [3] -0.038 | [4] 0.025 | [5] -0.025 | rosiglitazone 0.051 | [6] -0.012 | [7] -0.219
active: volasertib -0.245

SDCBP (UniProt O00560)
UniProt O00560, sequence (O00560 whole entry, looked up): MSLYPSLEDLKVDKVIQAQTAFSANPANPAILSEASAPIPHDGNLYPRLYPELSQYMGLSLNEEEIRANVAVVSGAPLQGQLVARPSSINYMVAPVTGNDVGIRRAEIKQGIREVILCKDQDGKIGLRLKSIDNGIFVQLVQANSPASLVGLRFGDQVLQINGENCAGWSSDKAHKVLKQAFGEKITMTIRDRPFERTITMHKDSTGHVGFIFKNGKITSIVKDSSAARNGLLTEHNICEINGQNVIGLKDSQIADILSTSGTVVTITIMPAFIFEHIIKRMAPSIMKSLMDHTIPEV
inactive: [1] -0.223 | volasertib -0.249 | [2] 0.01 | epoxomicin -0.043 | [3] 0.059 | [4] -0.01 | [5] -0.061 | rosiglitazone -0.008 | [6] 0.045 | [7] -0.229

RAC1 (UniProt P63000)
active: [7] 0.35
inactive: [1] -0.024 | volasertib 0.03 | [2] 0.026 | epoxomicin 0.019 | [3] 0.019 | [4] 0.044 | [5] 0.05 | rosiglitazone 0.069 | [6] -0.067

RSPRY1 (UniProt Q96DX4)
active: [7] 0.219
inactive: [1] 0.082 | volasertib -0.001 | [2] -0.019 | epoxomicin 0.034 | [3] 0.006 | [4] -0.034 | [5] -0.014 | rosiglitazone 0.011 | [6] -0.176

RRP36 (UniProt Q96EU6)
inactive: [1] 0.217 | volasertib 0.376 | [2] -0.028 | epoxomicin -0.203 | [3] 0.002 | [4] 0.201 | [5] -0.114 | rosiglitazone -0.25 | [6] 0.316 | [7] 0.288

ROCK2 (UniProt O75116)
inactive: [1] -0.033 | volasertib -0.139 | [2] -0.009 | epoxomicin 0.063 | [3] -0.028 | [4] -0.178 | [5] 0.007 | rosiglitazone 0.177 | [6] -0.02 | [7] -0.042

SIDT2 isoform 2 (UniProt Q8NBJ9)
UniProt Q8NBJ9, sequence (Q8NBJ9 whole entry, looked up): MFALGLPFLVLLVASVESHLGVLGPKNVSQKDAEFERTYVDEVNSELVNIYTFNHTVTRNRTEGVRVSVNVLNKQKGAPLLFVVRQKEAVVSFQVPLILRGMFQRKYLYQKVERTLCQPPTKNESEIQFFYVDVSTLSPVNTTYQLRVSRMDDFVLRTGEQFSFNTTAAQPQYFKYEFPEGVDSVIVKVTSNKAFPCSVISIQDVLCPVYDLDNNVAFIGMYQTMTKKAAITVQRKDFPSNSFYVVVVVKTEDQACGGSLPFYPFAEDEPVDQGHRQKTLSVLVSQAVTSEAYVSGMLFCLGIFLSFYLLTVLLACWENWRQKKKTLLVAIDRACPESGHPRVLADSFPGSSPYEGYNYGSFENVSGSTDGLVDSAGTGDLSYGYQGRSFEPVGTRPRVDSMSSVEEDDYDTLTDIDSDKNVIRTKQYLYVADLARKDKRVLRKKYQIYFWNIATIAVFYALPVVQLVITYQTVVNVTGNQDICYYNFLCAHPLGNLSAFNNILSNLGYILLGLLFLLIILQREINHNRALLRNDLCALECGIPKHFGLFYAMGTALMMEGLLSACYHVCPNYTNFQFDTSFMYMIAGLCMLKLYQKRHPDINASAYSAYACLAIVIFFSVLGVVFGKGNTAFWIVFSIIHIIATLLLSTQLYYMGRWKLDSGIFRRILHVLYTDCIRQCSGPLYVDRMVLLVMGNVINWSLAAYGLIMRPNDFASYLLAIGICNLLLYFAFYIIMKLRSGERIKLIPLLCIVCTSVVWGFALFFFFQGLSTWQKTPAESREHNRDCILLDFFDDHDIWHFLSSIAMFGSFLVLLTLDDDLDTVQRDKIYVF
inactive: [1] -0.035 | volasertib 0.055 | [2] -0.026 | epoxomicin 0.002 | [3] -0.014 | [4] 0.069 | [5] -0.041 | rosiglitazone 0.019 | [6] 0.024 | [7] -0.02

SEH1L isoform 1 (UniProt Q96EE3)
inactive: [1] -0.044 | [2] -0.019 | epoxomicin -0.057 | [3] -0.009 | [4] -0.041 | [5] -0.013 | rosiglitazone -0.01 | [6] -0.054 | [7] 0.027
active: volasertib 0.466

SHCBP1 (UniProt Q8NEM2)
inactive: [1] -0.013 | volasertib -0.052 | [2] 0.102 | epoxomicin -0.008 | [3] -0.084 | [4] 0.117 | [5] 0.111 | rosiglitazone -0.028 | [6] 0.056 | [7] -0.139

RGS10 (UniProt O43665)
UniProt O43665, sequence (O43665 whole entry, looked up): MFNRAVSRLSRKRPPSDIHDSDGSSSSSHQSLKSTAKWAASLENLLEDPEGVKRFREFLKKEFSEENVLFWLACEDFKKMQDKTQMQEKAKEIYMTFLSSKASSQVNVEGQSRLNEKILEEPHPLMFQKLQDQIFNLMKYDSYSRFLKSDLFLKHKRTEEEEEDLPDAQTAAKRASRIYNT
inactive: [1] -0.097 | [2] -0.043 | epoxomicin 0.101 | [3] -0.025 | [4] 0.011 | [5] 0.078 | rosiglitazone 0.011 | [6] -0.111 | [7] -0.016
active: volasertib -0.205

SLBP (UniProt Q14493)
UniProt Q14493, sequence (Q14493 whole entry, looked up): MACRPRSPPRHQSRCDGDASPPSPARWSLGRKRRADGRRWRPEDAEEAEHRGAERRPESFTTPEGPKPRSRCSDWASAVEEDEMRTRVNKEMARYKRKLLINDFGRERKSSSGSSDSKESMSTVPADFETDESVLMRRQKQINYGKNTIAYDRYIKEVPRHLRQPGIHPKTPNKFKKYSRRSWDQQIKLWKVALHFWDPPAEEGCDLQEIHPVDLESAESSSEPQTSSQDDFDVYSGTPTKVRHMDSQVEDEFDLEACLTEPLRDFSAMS
active: [7] -0.291
inactive: [1] -0.052 | volasertib -0.034 | [2] 0.013 | epoxomicin 0.127 | [3] -0.03 | [4] 0 | [5] -0.003 | rosiglitazone -0.048 | [6] 0.113

RUNX1 isoform 8 (UniProt Q01196)
inactive: [1] -0.331 | [2] 0.086 | epoxomicin -0.206 | [3] 0.035 | [4] -0.089 | [5] 0.06 | rosiglitazone 0.032 | [6] -0.027 | [7] -0.102
active: volasertib -0.434

RPP25L (UniProt Q8N5L8)
UniProt Q8N5L8, sequence (Q8N5L8 whole entry, looked up): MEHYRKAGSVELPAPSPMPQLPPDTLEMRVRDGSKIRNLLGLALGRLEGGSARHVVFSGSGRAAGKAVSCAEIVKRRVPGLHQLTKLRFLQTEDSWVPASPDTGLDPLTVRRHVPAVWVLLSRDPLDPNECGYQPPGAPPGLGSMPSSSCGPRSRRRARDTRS
inactive: [1] 0.144 | volasertib 0.115 | [2] -0.042 | epoxomicin -0.04 | [3] -0.052 | [4] 0.059 | [5] -0.074 | rosiglitazone -0.093 | [6] 0.061 | [7] 0.058

RSF1 (UniProt Q96T23)
inactive: [1] -0.138 | volasertib -0.358 | [2] 0.012 | epoxomicin 0.165 | [3] -0.097 | [4] -0.098 | [5] 0.141 | rosiglitazone 0.006 | [6] -0.008 | [7] -0.109

RFC3 (UniProt P40938)
inactive: [1] -0.008 | volasertib -0.052 | [2] 0.047 | epoxomicin 0.042 | [3] 0.001 | [4] -0.081 | [5] 0.038 | rosiglitazone 0.05 | [6] -0.096 | [7] -0.008

SCAMP2 (UniProt O15127)
inactive: [1] -0.009 | volasertib 0.052 | [2] -0.01 | epoxomicin 0.001 | [3] 0.065 | [4] 0.043 | [5] 0.061 | rosiglitazone -0.043 | [6] -0.006 | [7] -0.1

RAB8B (UniProt Q92930)
inactive: [1] 0.036 | volasertib 0.033 | [2] -0.039 | epoxomicin 0.229 | [3] -0.011 | [4] 0.003 | [5] 0.013 | rosiglitazone 0.085 | [6] -0.05 | [7] 0.227
